Records with an inconclusive call do not appear. Active and inactive are the calls of the source. Unless noted, the call rests on the fitted dose curve; in most records, active means well fitted curve in the direction sought with a large enough effect in the repeat runs; inconclusive means weak or mixed curves; inactive means no such curve, though single readings can be large; an effect the other way counts as inactive or inconclusive.
Key:
[1] = qHTS assay to identify small molecule antagonists of the glucocorticoid receptor (GR) signaling pathway - cell viability counter screen (AID 720693); further: nearly all actives have a fitted effect of over 55% in size
[2] = qHTS assay for identifying genotoxic compounds that show differential cytotoxicity against isogenic chicken DT40 cell lines with known DNA damage response pathways - wild type cell line (AID 743012); further: nearly all actives have a fitted effect of over 60% in size; further: potency means the concentration at half of the fitted maximal effect
How it was run: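 Cytotoxicity in repair-proficient parental chicken DT40 cells serves as the comparator for Rad54/Ku70- and Rev3-deficient lines. Cells were exposed to compounds for 40 h at 37 C/5% CO2, and ATP-based luminescence (CellTiter-Glo) measured viability.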

[3] = qHTS assay for identifying genotoxic compounds that show differential cytotoxicity against isogenic chicken DT40 cell lines with known DNA damage response pathways - Rev3 mutant cell line (AID 743014); further: nearly all actives have a fitted effect of over 55% in size; further: potency means the concentration at half of the fitted maximal effect
[4] = qHTS assay for identifying genotoxic compounds that show differential cytotoxicity against isogenic chicken DT40 cell lines with known DNA damage response pathways - Rad54/Ku70 mutant cell line (AID 743015); further: nearly all actives have a fitted effect of over 60% in size; further: potency means the concentration at half of the fitted maximal effect
[5] = qHTS assay to identify small molecule antagonists of the androgen receptor (AR) signaling pathway - cell viability counter screen (AID 743033; further: nearly all actives have a fitted effect of over 45% in size)
[6] = qHTS assay to identify small molecule antagonists of the androgen receptor (AR) signaling pathway using the MDA cell line - cell viability counter screen (AID 743041; further: nearly all actives have a fitted effect of over 45% in size)
How it was run: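 Cytotoxicity counter screen: MDA-kb2 AR-luc cells, compound + R1881, 16 h, 37C, 0% CO2; CellTiter-Fluor added at 15.5 h, fluorescence read after 30 min.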

[7] = qHTS assay to identify small molecule antagonists of the thyroid receptor (TR) signaling pathway - cell viability counter screen (AID 743064); further: nearly all actives have a fitted effect of over 50% in size
How it was run: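 GH3.TRE-Luc rat pituitary cells carrying a TRE-luciferase reporter were treated with compound plus 1 nM T3 (final) for 23.5 h at 37 °C. Viability was then read in the same wells by CellTiter-Fluor fluorescence after a further 30 min.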

[8] = qHTS assay to identify small molecule antagonists of the thyroid receptor (TR) signaling pathway (AID 743065); further: nearly all actives have a fitted effect of over 55% in size; further: potency means the concentration at half of the fitted maximal effect
How it was run: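 GH3.TRE-Luc rat pituitary cells (two TREs driving luciferase) were dosed with compound, then stimulated with 1 nM T3 (final) for 23.5 h at 37 C. ONE-Glo luminescence was the read-out, with CellTiter-Fluor fluorescence as the cytotoxicity counter-screen.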

[9] = test system: thyroid hormone receptor (rat, GH3 cells); assay: qHTS assay to identify small molecule agonists of the thyroid receptor (TR) signaling pathway (AID 743066; calls by dose curve)
[10] = molecular target: Estrogen receptor (Homo sapiens) (UniProt P03372); assay: qHTS assay to identify small molecule antagonists of the estrogen receptor alpha (ER-alpha) signaling pathway (AID 743069; active means well fitted curve in the direction sought with a large enough effect in the signal ratio in the repeat runs, not every such curve was filed as active; the % refers to the signal ratio)
How it was run: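 Beta-lactamase FRET fluorescence is read after 2 hr at room temperature with LiveBLAzer B/G substrate. Before that, ER-alpha-bla HEK293 cells sit 4 hr after plating, then receive compound plus 17beta-estradiol and incubate 18 hr at 37C.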

[11] = qHTS assay to identify small molecule antagonists of the estrogen receptor alpha (ER-alpha) signaling pathway - cell viability counter screen (AID 743074; calls by dose curve;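 further: HEK293 cells carrying ER-alpha-UAS-bla reporter stimulated with 17beta-estradiol; nearly all actives have a fitted effect of over 45% in size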)
[12] = molecular target: Estrogen receptor (Homo sapiens) (UniProt P03372); assay: qHTS assay to identify small molecule agonists of the estrogen receptor alpha (ER-alpha) signaling pathway (AID 743075; calls by dose curve)
[13] = molecular target: Estrogen receptor (Homo sapiens) (UniProt P03372); assay: qHTS assay to identify small molecule agonists of the estrogen receptor alpha (ER-alpha) signaling pathway using the BG1 cell line (AID 743079); further: nearly all actives have a fitted effect of over 20% in size; further: potency means the concentration at half of the fitted maximal effect
[14] = qHTS assay to identify small molecule antagonists of the estrogen receptor alpha (ER-alpha) signaling pathway using the BG1 cell line (AID 743080; calls by dose curve; further: series mostly up to about 70 µM; nearly all actives have a fitted effect of over 25% in size)
How it was run: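 Antagonist mode: compounds in DMSO were pinned onto BG1-Luc-4E2 cells alongside 17beta-estradiol agonist, incubated 21.5 h, and ERE-driven luciferase measured with ONE-Glo. Cytotoxicity was multiplexed using CellTiter-Fluor fluorescence.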

[15] = qHTS assay to identify small molecule antagonists of the estrogen receptor alpha (ER-alpha) signaling pathway using the BG1 cell line - cell viability counter screen (AID 743081);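 further: compound given together with 17beta-estradiol as the ER stimulus; series mostly up to about 70 µM; nearly all actives have a fitted effect of over 45% in size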
Aromatase (Homo sapiens) = Aromatase (Homo sapiens) (UniProt P11511); assay: qHTS assay to identify aromatase inhibitors (AID 743083); further: series mostly up to about 70 µM; nearly all actives have a fitted effect of over 55% in size
[16] = molecular target: Androgen receptor (Homo sapiens) (UniProt P10275); assay: qHTS assay to identify small molecule antagonists of the androgen receptor (AR) signaling pathway (AID 743035; active means well fitted inhibition curve with a large enough effect in the signal ratio in the repeat runs, not every such curve was filed as active; the % refers to the signal ratio)
How it was run: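 Steps: seed AR-UAS-bla GripTite HEK293 cells, incubate 4 h at 37C; pin in test compound, then add agonist R1881; incubate 16 h at 37C; add LiveBLAzer B/G FRET substrate, 2 h at room temperature; read fluorescence.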

[17] = molecular target: Androgen receptor (Homo sapiens) (UniProt P10275); assay: qHTS assay to identify small molecule agonists of the androgen receptor (AR) signaling pathway (AID 743036; active means well fitted activation curve with a large enough effect in the signal ratio in the repeat runs, with a control signal flat, not every such curve was filed as active; the % refers to the signal ratio)
How it was run: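 HEK293 cells stably carrying a UAS-driven beta-lactamase reporter (GeneBLAzer AR-UAS-bla-GripTite) were plated at 2,000 cells/well, rested 4 h at 37C, then exposed to compounds in DMSO for 16 h. LiveBLAzer B/G FRET substrate was added for 2 h at room temperature; fluorescence read.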

[18] = molecular target: Androgen receptor (Homo sapiens) (UniProt P10275); assay: qHTS assay to identify small molecule agonists of the androgen receptor (AR) signaling pathway using the MDA cell line (AID 743040; further: nearly all actives have a fitted effect of over 20% in size)
How it was run: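 Luciferase read-out, ONE-Glo, 30 min RT. Cells: MDA-kb2 AR-luc, MMTV promoter with AR and GR response elements. Compound exposure 16 h, 37C, 0% CO2, after 5 h pre-incubation. qHTS agonist mode.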

[19] = molecular target: Androgen receptor (Homo sapiens) (UniProt P10275); assay: qHTS assay to identify small molecule antagonists of the androgen receptor (AR) signaling pathway using the MDA cell line (AID 743042; further: nearly all actives have a fitted effect of over 55% in size)
How it was run: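 MDA-kb2 breast carcinoma cells carrying MMTV-luciferase (AR/GR responsive) were co-treated with compounds and the agonist R1881 for 16 h at 37C. Inhibition read as ONE-Glo luminescence; CellTiter-Fluor fluorescence measured in parallel for cytotoxicity.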

Measured: Potency

Estrogen receptor (Homo sapiens), sequence (P03372 whole entry, looked up): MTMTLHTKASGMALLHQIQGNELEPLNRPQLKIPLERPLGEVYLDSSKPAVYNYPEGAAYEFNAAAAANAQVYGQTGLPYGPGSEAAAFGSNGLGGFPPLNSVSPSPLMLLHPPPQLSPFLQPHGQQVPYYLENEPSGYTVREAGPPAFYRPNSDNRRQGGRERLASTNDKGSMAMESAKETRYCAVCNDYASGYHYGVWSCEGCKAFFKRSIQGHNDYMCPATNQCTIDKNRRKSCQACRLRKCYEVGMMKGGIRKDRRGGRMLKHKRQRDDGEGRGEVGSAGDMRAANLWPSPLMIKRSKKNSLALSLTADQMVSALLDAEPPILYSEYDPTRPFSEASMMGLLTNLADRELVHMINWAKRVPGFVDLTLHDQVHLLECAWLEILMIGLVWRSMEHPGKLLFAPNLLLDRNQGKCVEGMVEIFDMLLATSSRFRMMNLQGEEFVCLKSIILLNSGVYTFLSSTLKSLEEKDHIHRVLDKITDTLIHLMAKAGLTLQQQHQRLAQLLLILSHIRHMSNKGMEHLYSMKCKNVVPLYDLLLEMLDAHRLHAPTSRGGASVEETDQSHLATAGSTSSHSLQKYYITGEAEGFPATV
Androgen receptor (Homo sapiens), sequence (P10275 whole entry, looked up): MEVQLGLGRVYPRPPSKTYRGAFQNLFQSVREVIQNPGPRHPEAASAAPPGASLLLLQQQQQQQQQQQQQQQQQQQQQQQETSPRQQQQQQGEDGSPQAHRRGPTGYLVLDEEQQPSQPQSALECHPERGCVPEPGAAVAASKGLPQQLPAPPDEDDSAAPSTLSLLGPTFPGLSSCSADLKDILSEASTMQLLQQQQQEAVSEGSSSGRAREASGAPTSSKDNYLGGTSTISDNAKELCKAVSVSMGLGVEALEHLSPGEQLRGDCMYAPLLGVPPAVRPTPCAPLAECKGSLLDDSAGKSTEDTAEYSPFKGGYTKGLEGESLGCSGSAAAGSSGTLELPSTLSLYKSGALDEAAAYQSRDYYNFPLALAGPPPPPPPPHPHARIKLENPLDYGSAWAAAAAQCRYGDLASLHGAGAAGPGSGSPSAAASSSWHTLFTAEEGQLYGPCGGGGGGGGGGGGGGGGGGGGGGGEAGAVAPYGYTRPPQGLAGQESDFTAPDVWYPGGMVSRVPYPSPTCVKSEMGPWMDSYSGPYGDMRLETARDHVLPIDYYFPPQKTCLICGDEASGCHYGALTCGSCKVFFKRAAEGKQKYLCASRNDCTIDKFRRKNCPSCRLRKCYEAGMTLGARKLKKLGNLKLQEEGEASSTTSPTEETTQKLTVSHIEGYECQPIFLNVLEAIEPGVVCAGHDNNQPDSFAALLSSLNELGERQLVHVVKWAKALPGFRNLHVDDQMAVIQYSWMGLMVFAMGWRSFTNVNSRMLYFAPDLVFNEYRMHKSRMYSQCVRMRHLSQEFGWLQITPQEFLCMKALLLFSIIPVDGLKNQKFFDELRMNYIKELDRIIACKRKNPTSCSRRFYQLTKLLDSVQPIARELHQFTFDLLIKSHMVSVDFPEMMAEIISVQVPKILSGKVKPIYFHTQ
Aromatase (Homo sapiens), sequence (P11511 whole entry, looked up): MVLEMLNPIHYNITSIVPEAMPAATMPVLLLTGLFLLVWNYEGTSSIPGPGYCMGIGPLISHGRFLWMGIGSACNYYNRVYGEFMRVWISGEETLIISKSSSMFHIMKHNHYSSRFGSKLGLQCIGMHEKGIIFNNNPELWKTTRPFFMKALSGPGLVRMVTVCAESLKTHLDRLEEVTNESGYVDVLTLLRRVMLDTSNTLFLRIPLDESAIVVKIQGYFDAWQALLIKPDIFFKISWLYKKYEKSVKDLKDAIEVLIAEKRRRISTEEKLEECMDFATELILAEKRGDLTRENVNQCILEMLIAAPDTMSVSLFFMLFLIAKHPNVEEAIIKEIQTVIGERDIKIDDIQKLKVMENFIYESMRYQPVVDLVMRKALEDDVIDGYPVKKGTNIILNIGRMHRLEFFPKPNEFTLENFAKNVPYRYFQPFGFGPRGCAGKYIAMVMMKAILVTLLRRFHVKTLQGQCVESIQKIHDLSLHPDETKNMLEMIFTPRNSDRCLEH

CC1=CC(=O)[C@H]2C[C@@H]1C2(C)C
inactive: [1] | [2] | [3] | [4] | [5] | [6] | [7] | [8] | [9] | [10] | [11] | [12] | [13] | [14] | [15] | Aromatase (Homo sapiens)

CCCOC(=O)CC
inactive: [1] | [2] | [3] | [4] | [5] | [16] | [17] | [18] | [6] | [19] | [7] | [8] | [9] | [10] | [11] | [12] | [13] | [14] | [15] | Aromatase (Homo sapiens)

Cc1ccc(C(=O)c2ccccc2)cc1
active: [2] 61.1 µM | [3] 54.5 µM | [4] 68.6 µM | [13] 21.7 µM
inactive: [1] | [5] | [16] | [17] | [18] | [6] | [19] | [7] | [8] | [9] | [10] | [11] | [12] | [14] | [15] | Aromatase (Homo sapiens)

CCC(C(=O)NC(=O)NC(C)=O)c1ccccc1 (stereo unspecified)
inactive: [1] | [2] | [3] | [4] | [5] | [6] | [7] | [8] | [9] | [10] | [11] | [12] | [13] | [14] | Aromatase (Homo sapiens)

Nc1c2c(nc3c1CCC3)CCCC2
inactive: [1] | [2] | [3] | [4] | [5] | [18] | [6] | [19] | [9] | [10] | [11] | [12] | [13] | [14] | [15] | Aromatase (Homo sapiens)

CC(C)C1CCC(O)CC1 (stereo unspecified)
inactive: [1] | [2] | [3] | [4] | [5] | [16] | [17] | [18] | [6] | [19] | [7] | [8] | [9] | [11] | [15] | Aromatase (Homo sapiens)

CN(C)C(=O)Oc1cccc([N+](C)(C)C)c1
inactive: [1] | [2] | [3] | [4] | [5] | [6] | [7] | [8] | [9] | [10] | [11] | [12] | [13] | [14] | [15] | Aromatase (Homo sapiens)

CCOC(=O)COC(=O)c1ccccc1C(=O)OCC
inactive: [1] | [2] | [3] | [4] | [5] | [6] | [7] | [8] | [9] | [10] | [11] | [12] | [13] | [14] | [15] | Aromatase (Homo sapiens)

CCCCCCCCCCOc1cc2c(=O)c(C(=O)OCC)c[nH]c2cc1OCC
inactive: [1] | [2] | [3] | [4] | [5] | [6] | [7] | [8] | [9] | [10] | [11] | [12] | [13] | [14] | [15] | Aromatase (Homo sapiens)

O=C(O)c1cc(C(=O)O)cc(C(=O)O)c1
inactive: [1] | [2] | [3] | [4] | [5] | [6] | [7] | [8] | [9] | [10] | [11] | [12] | [13] | [14] | [15] | Aromatase (Homo sapiens)

CC(=O)c1ccccc1[N+](=O)[O-]
inactive: [1] | [2] | [3] | [4] | [5] | [6] | [7] | [8] | [9] | [10] | [11] | [12] | [13] | [14] | [15] | Aromatase (Homo sapiens)

COC(=O)Nc1ccc(Cl)c(Cl)c1
inactive: [1] | [2] | [3] | [4] | [5] | [17] | [18] | [6] | [19] | [9] | [11] | [15] | Aromatase (Homo sapiens)
active: [8] 60.8 µM

CC(=O)c1cnccn1
inactive: [1] | [2] | [3] | [4] | [5] | [6] | [7] | [8] | [9] | [10] | [11] | [12] | [13] | [15] | Aromatase (Homo sapiens)

CCC1C(=O)OCC1Cc1cncn1C (stereo unspecified)
inactive: [1] | [2] | [3] | [4] | [5] | [6] | [7] | [8] | [9] | [10] | [11] | [12] | [13] | [14] | [15] | Aromatase (Homo sapiens)

O=C(O)CCSCCC(=O)O
inactive: [1] | [2] | [3] | [4] | [5] | [17] | [18] | [6] | [19] | [8] | [9] | [11] | [12] | [13] | [14] | [15] | Aromatase (Homo sapiens)

O=C(CO)[C@@H](O)[C@H](O)[C@@H](O)CO
inactive: [1] | [2] | [3] | [4] | [5] | [6] | [7] | [8] | [9] | [10] | [11] | [12] | [13] | [14] | [15] | Aromatase (Homo sapiens)

— PubChem BioAssay (Tox21)
